GRK2 inh = inhibitors of human GRK2 displacing RNA aptamer. bead flow cytometry, FAM-aptamer displacement from GRK2. 330,000 tested, 0.59% active. P25098. inhibition of aptamer binding, % at 10 µM;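 active = inhibition of aptamer binding above 40%, roughly 3 SD of noise, on plates passing a quality check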;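 note: median bead fluorescence of bound FAM aptamer so fluorescent compounds give negative values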
MEKK2mut PB1 HTS = signal of MEK5 binding to mutant human MEKK2 PB1 domain; percent response, % at 10 µM; 290,000 tested, 0.35% active; bead flow cytometry, Alexa488-MEK5 binding to MEKK2 mutant; in the data active = percent response above about 24%, passing the limit was not always enough
Beta2AR agonist = activates human beta-2 adrenergic receptor causing internalization; P07550; Am2.2-beta2AR cells, FAP receptor internalization, flow cytometry; response, % (test concentration not listed); 340,000 tested, 0.43% active; AID 504454;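 active = response above a set limit, near 3 SD of response in nonfluorescent compounds, cut at about 42% in these data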
Target sequence (P07550 whole entry, looked up): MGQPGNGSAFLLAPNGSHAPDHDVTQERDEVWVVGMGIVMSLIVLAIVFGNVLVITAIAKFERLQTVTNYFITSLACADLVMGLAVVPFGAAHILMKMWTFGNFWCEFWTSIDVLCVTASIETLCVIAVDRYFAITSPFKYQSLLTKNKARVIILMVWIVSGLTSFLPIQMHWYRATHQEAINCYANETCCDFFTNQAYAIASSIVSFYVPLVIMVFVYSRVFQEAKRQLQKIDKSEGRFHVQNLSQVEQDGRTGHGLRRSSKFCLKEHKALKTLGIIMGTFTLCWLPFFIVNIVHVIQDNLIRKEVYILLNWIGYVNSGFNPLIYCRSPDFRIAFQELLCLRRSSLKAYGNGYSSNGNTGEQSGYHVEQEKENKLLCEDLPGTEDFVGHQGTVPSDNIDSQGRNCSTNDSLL
MEKK3 PB1 HTS = modulators (inhibitors or enhancers) of MEK5 binding to human MEKK3 PB1 domain; 290,000 tested, 1.4% active; Q99759; bead-based flow cytometry, Alexa488-MEK5 binding to MEKK3; actives lie on both sides; 0 = blocked by unlabeled MEK5, 100 = vehicle; AID 1529; binding response (% of control), % at 10 µM;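 active = binding response more than 3 SD above or below the average of its plate-row segment, actives on both sides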;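 note: Alexa488 bead fluorescence after subtracting the streptavidin-only scavenger bead signal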
MEKK2wt PB1 HTS = raises or lowers MEK5 binding to wildtype human MEKK2 PB1 domain | Q9Y2U5 | bead flow cytometry, Alexa488-MEK5 binding to MEKK2 WT; actives lie on both sides | binding response (% of control), % at 10 µM | 290,000 tested, 1.1% active | AID 1531; in the data active = binding response below about 67% or above about 130%
Numbers stand for hits; [ ] = dose if it differs, or a comment. A selection: hits, their analogues and other compounds. The true share with any hit is near 2.9%.

Screening O=C1NN(c2cccc(Br)c2)C(=O)/C1=C/c1ccc(-c2cc([N+](=O)[O-])ccc2O)o1 returned GRK2 inh inactive, MEKK2mut PB1 HTS inactive, MEKK3 PB1 HTS 36[inhibitor] and MEKK2wt PB1 HTS 29[inhibitor].
`CC(=O)Nc1ccccc1C(=O)C(=O)Nc1cccc(C(=O)NCc2ccccc2)c1` gave GRK2 inh inactive, MEKK2mut PB1 HTS inactive, Beta2AR agonist inactive, MEKK3 PB1 HTS inactive and MEKK2wt PB1 HTS inactive.
Screening CC1(C)C2([N+](=O)[O-])CN3CC1([N+](=O)[O-])CN(C2)C3c1ccccc1 (configuration not stated) returned GRK2 inh inactive, MEKK2mut PB1 HTS inactive, Beta2AR agonist inactive, MEKK3 PB1 HTS inactive and MEKK2wt PB1 HTS inactive.
`CS(=O)(=O)c1ccc(C(=O)OCc2nnc(-c3ccc(Cl)cc3)o2)cc1[N+](=O)[O-]` gave GRK2 inh inactive, MEKK2mut PB1 HTS inactive, Beta2AR agonist 93, MEKK3 PB1 HTS inactive and MEKK2wt PB1 HTS inactive.
Screening C=CCC[C@@H](Cc1ccc(F)cc1)C(=O)OC[C@H](C)NC(=O)[C@@H](CC=C)CC(=O)N[C@@H](CO)Cc1ccccc1 returned GRK2 inh 83 and Beta2AR agonist inactive.
CCCCNc1nnc(SCC(=O)c2c(N)n(C3CC3)c(=O)[nH]c2=O)s1 was read as GRK2 inh inactive and Beta2AR agonist inactive.
For CCCCN(CC)CCCNC(=S)Nc1ccc2nc(N3CCN(CC)CC3)cc(C)c2c1 the results were GRK2 inh inactive, MEKK2mut PB1 HTS inactive, Beta2AR agonist inactive, MEKK3 PB1 HTS inactive and MEKK2wt PB1 HTS 138.
For CC(=O)c1cccc(NC(=O)CSc2nnc(C(C)N(C)C)n2Cc2ccccc2)c1 (configuration not stated) the results were GRK2 inh inactive, MEKK2mut PB1 HTS inactive, Beta2AR agonist inactive, MEKK3 PB1 HTS inactive and MEKK2wt PB1 HTS inactive.
For COc1ccc(S(=O)(=O)NCCN2CCOCC2)cc1[N+](=O)[O-] the results were GRK2 inh inactive, MEKK2mut PB1 HTS inactive, Beta2AR agonist inactive, MEKK3 PB1 HTS 0.0[inhibitor] and MEKK2wt PB1 HTS -11[inhibitor].
For C[C@H](CO)N1C[C@H](C)[C@@H](CN(C)S(=O)(=O)c2ccccc2)Oc2c(NC(=O)Nc3ccc4c(c3)OCO4)cccc2C1=O the results were GRK2 inh inactive and Beta2AR agonist inactive.
`O=C1OC(c2ccccc2)(c2cc(Br)ccc2O)c2ccccc21` (configuration not stated) gave Beta2AR agonist inactive.
For CCOc1cccc(C(=O)Nc2ccc(N(CC)CC)cc2)c1 the results were GRK2 inh inactive, MEKK2mut PB1 HTS inactive, Beta2AR agonist inactive, MEKK3 PB1 HTS inactive and MEKK2wt PB1 HTS inactive.
Screening COc1ccc(S(=O)(=O)N2CCOCC2)cc1NC(=O)CN1C(=O)NC2(CCCCC2C)C1=O (configuration not stated) returned GRK2 inh inactive and Beta2AR agonist inactive.
`COc1ccc(/C=C2\Sc3ccc(C(=O)NCCN4CCCCCC4)cc3N(C)C2=O)cc1` gave GRK2 inh inactive, MEKK2mut PB1 HTS 54, Beta2AR agonist inactive, MEKK3 PB1 HTS inactive and MEKK2wt PB1 HTS 203.
For Cc1c(Cc2ccccc2)c(=O)oc2c(C)c(OCC(=O)NCc3ccccn3)ccc12 the results were GRK2 inh inactive, MEKK2mut PB1 HTS inactive, Beta2AR agonist 45, MEKK3 PB1 HTS inactive and MEKK2wt PB1 HTS inactive.
For COC(=O)[C@H](Cc1c[nH]c2ccccc12)NC(=O)NCc1ccc(OC)cc1 the results were GRK2 inh inactive, MEKK2mut PB1 HTS inactive, Beta2AR agonist inactive, MEKK3 PB1 HTS inactive and MEKK2wt PB1 HTS inactive.
COc1ccc(CN(C)C(=O)c2cccc(NC(=O)CC3SC(N4CCCCC4)=NC3=O)c2)c(OC)c1 (configuration not stated) was read as Beta2AR agonist inactive.
COCCNC(=S)NN=C1CCC(c2ccccc2)CC1 (configuration not stated) was read as GRK2 inh inactive, MEKK2mut PB1 HTS inactive, Beta2AR agonist inactive, MEKK3 PB1 HTS inactive and MEKK2wt PB1 HTS inactive.
Screening CCN(CC)c1cccc(OCC(=O)N(C)CCC#N)c1 returned GRK2 inh inactive, MEKK2mut PB1 HTS 73, Beta2AR agonist inactive and MEKK3 PB1 HTS inactive.
For COc1ccccc1C1CC(c2ccco2)=NN1S(C)(=O)=O (configuration not stated) the results were GRK2 inh inactive, MEKK2mut PB1 HTS inactive, Beta2AR agonist inactive, MEKK3 PB1 HTS inactive and MEKK2wt PB1 HTS 29.
O=C(O)c1cc(O)c2c(c1)[C@@H]([C@H]1c3cc(C(=O)O)cc(O)c3C(=O)c3c(O[C@@H]4O[C@H](CO)[C@@H](O)[C@H](O)[C@H]4O)cccc31)c1cccc(O[C@@H]3O[C@H](CO)[C@@H](O)[C@H](O)[C@H]3O)c1C2=O was read as GRK2 inh 100.
Screening CCn1c(=O)n(C)c2c(=O)n(C)c(=O)n(C)c21 returned Beta2AR agonist inactive.
For COc1ccc2c(C(=O)CN3CCN(c4ccccc4)CC3)c[nH]c2c1 the results were GRK2 inh inactive, MEKK2mut PB1 HTS 67, Beta2AR agonist inactive, MEKK3 PB1 HTS inactive and MEKK2wt PB1 HTS 33.
For CCOc1ccc2nc(Cl)c(C3CC(c4ccco4)=NN3S(C)(=O)=O)cc2c1 (configuration not stated) the results were GRK2 inh inactive, MEKK2mut PB1 HTS inactive, Beta2AR agonist inactive, MEKK3 PB1 HTS inactive and MEKK2wt PB1 HTS 7.0.
`NS(=O)(=O)c1ccc(CCNCc2cc(Br)ccc2OCc2ccccc2F)cc1` gave GRK2 inh inactive, MEKK2mut PB1 HTS inactive, Beta2AR agonist inactive, MEKK3 PB1 HTS inactive and MEKK2wt PB1 HTS inactive.
Screening COc1ccc(N2CCN(C(=O)CCc3nnc4ccc(N5CCCC5)nn34)CC2)cc1 returned GRK2 inh inactive, MEKK2mut PB1 HTS inactive, Beta2AR agonist inactive, MEKK3 PB1 HTS inactive and MEKK2wt PB1 HTS inactive.
Screening O=C1c2sc3nc4ccccc4n3c2C(=O)N1c1ccccc1Cl returned GRK2 inh inactive, MEKK2mut PB1 HTS inactive, Beta2AR agonist 46, MEKK3 PB1 HTS inactive and MEKK2wt PB1 HTS inactive.
CC1=NNC(=O)/C1=C\c1cn(-c2ccccc2)nc1-c1ccccc1 was read as GRK2 inh inactive, MEKK2mut PB1 HTS inactive, Beta2AR agonist 82, MEKK3 PB1 HTS inactive and MEKK2wt PB1 HTS inactive.
O=C(c1ccco1)N1CCC(c2nc3c(nnn3Cc3ccc(F)cc3)c(=O)[nH]2)CC1 was read as GRK2 inh inactive, MEKK2mut PB1 HTS inactive, Beta2AR agonist inactive, MEKK3 PB1 HTS inactive and MEKK2wt PB1 HTS inactive.
Screening O=C1Nc2cc(C(=O)NCCCN3CCCC3)ccc2S/C1=C/c1ccccc1F returned GRK2 inh inactive, MEKK2mut PB1 HTS inactive, Beta2AR agonist inactive, MEKK3 PB1 HTS inactive and MEKK2wt PB1 HTS 138.
COc1ccccc1C(=O)NCCC(=O)NCC(c1ccc(F)cc1)N1CCOCC1 (configuration not stated) was read as GRK2 inh inactive and Beta2AR agonist inactive.
O=C(Nc1ccc(OC(F)F)c(Cl)c1)C(c1ccccc1)c1ccccc1 was read as GRK2 inh inactive, MEKK2mut PB1 HTS inactive, Beta2AR agonist inactive, MEKK3 PB1 HTS 147 and MEKK2wt PB1 HTS inactive.

Compound activity as filed in PubChem BioAssay.
